The results in this text go back to ChEMBL document CHEMBL5308504, “Tm Shift (DSF) assay results for EUbOPEN Chemogenomics Library” (2023).

Where “and” joins values, the source holds several entries; their conditions need not be identical. Equal entries are not always repeated.

The first experiment deals with Mitogen-activated protein kinase 1 (Homo sapiens) (UniProt P28482). The conditions noted are these: Compound concentration 20.0 uM, Protein concentration 2.0 uM, Result type QC Liability.
Mitogen-activated protein kinase 1 (Homo sapiens), sequence (P28482 whole entry): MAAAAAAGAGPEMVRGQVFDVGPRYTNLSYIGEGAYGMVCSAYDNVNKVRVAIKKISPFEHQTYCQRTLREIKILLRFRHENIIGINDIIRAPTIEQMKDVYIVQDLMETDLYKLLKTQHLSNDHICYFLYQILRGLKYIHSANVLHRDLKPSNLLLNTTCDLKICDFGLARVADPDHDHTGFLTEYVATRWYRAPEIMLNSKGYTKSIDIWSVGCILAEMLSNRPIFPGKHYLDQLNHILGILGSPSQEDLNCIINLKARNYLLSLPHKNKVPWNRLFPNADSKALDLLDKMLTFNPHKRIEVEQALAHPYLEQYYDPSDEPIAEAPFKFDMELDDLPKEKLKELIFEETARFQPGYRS
Broadly, the ΔTm is the change in melting temperature against a reference sample. As to `COc1ccc(COc2ccc(Cc3cnc(N)nc3N)cc2OC)cc1`, the ΔTm came out at 0.25 °C.
As to `O=C1NC(=NCc2cccs2)SC1=Cc1ccc2ncccc2c1`, the ΔTm amounted to 0.66 °C.
Same read-out and setting: in the case of `COc1ccc(F)c(F)c1C(=O)c1cnc(NC2CCN(S(C)(=O)=O)CC2)nc1N` it was 0.27 °C; in that of `COc1cc2nc([C@@H]3CCCS(=O)(=O)C3)n(C)c2cc1NC(=O)c1cccc(C(C)(F)F)n1`, 0.05 °C.
On the same count and under the same terms, for `O=C(Nc1ccc(OC(F)(F)Cl)cc1)c1cnc(N2CC[C@@H](O)C2)c(-c2cc[nH]n2)c1` the value was 0.21 °C.
Still for that read-out and setting: for `CC1(C)C(=O)N([C@H]2CCc3c(O)cccc32)c2nc(Nc3cccc(CN4CCCC4)c3)ncc21` the value was 5.19 °C.
Regarding `CC(C)(C)c1cnc(CSc2cnc(NC(=O)C3CCN(CC(=O)NCCOCCOCCOCCNc4cccc5c4C(=O)N(C4CCC(=O)NC4=O)C5=O)CC3)s2)o1` (stereo not given), the ΔTm was determined as 0.99 °C.
On the same count and under the same terms, in the case of `COc1cc(N(C)c2ccnc3ccc(C(F)(F)F)cc23)cc(OC)c1OC` it was 0.28 °C.
Take `Cn1cnc(Cn2ccc3ccc(CNCc4[nH]c5ccccc5c4[C@@H]4NC(=O)c5ccc(O)cc54)cc32)c1`: the ΔTm turned out to be 0.02 °C.
`CN(C)CC#Cc1ccc2[nH]c3c(c2c1)-c1nc(N)ncc1CCC3`: the ΔTm was determined as 0.46 °C.
Still for that read-out and setting: in the case of `Cc1ccc(-n2nc(C(C)(C)C)cc2NC(=O)Nc2ccc(OCCN3CCOCC3)c3ccccc23)cc1` it was 0.43 °C and 1.14 °C; in that of `NS(=O)(=O)c1ccc(Nc2nc(OCC3CCCCC3)c3nc[nH]c3n2)cc1`, 2.65 °C; in that of `C[C@@H]1Cc2c([nH]c3ccccc23)[C@@H](c2c(F)cc(/C=C/C(=O)O)cc2F)N1CC(C)(C)F`, 0.55 °C.
Still for that read-out and setting: in the case of `Cc1cccc(-c2[nH]c(CNc3ccccc3F)nc2-c2ccc3ncnn3c2)n1` it was 0.92 °C; in that of `CCN1CCN(Cc2ccc(C(=O)Nc3ccc(C)c(Oc4ccc5c(c4)CC(=O)N5)c3)cc2C(F)(F)F)CC1`, 0.26 °C.
For the molecule `CC(=O)Nc1nc(CN2CCC[C@H](Cc3cc(C)nc(C)c3)C2)cs1`, the ΔTm was 0.5 °C.
Same read-out and setting: for `Nc1ncnc2[nH]c(-c3ccccc3)nc12` the value was 0.38 °C; for `CNc1nc(Nc2ccc(C(=O)N3CCOCC3)cc2OC)ncc1Cl`, 0.36 °C.
Still for that read-out and setting: in the case of `COCCNC1CCC(Nc2cc(-c3csc(NCC4(C#N)CCOCC4)n3)c(Cl)cn2)CC1` (stereo not given) it was 0.43 °C.
For the molecule `CNC(=O)c1c(F)cccc1Nc1nc(Nc2cc3c(cc2OC)CCN3C(=O)CN(C)C)nc2[nH]ccc12`, the ΔTm was determined as 1 °C.
The same measure, in the same setting: in the case of `CCc1nc(-c2cccc(C)c2)c(-c2ccnc(NC(=O)c3ccccc3)c2)s1` it was -0.25 °C; in that of `c1ccc(C(OC2CCN(CCCc3nnn[nH]3)CC2)c2ccccc2)cc1`, -0.05 °C; in that of `CC(C=CC1=C(C)CCCC1(C)C)=CC=CC(C)=CC(=O)O`, 0.1 °C.
Still for that read-out and setting: in the case of `COc1nc2ccc([C@@](O)(c3ccccc3)C3CCN(C(C)=O)CC3)cc2c(Cl)c1Cc1ccc(-n2cccn2)cc1` it was 0.14 °C; in that of `CC(=O)Oc1ccc2c(c1)[C@@]1(C)CCC[C@](C)(C(=O)OC(=O)[C@@]3(C)CCC[C@]4(C)c5cc(OC(C)=O)ccc5CC[C@@H]34)[C@@H]1CC2`, -2.79 °C; in that of `COc1ccc(N(C(=O)Nc2c(C)cccc2C)c2cc(Nc3ccc(N4CCN(C)CC4)cc3)ncn2)c(OC)c1`, 0.48 °C.
On the same count and under the same terms, in the case of `CCOC(=O)C1Cc2ccccc2CN1C(=O)c1ccc(SC)s1` (stereo not given) it was 0 °C.
For `CC(C)(C)c1cnc(CSc2cnc(NC(=O)C3CCNCC3)s2)o1`, the ΔTm turned out to be 0.73 °C.
The same measure, in the same setting: for `COc1cc(-c2cn(C)c(=O)c3cnccc23)c(OC)cc1CN(C)C` the value was -0.12 °C.
On to `CCN1CCN(Cc2ccc(Nc3ncc(F)c(-c4cc(F)c5nc(C)n(C(C)C)c5c4)n3)nc2)CC1`, for which the ΔTm worked out at 1.41 °C.
As for `CCc1cnn2c(NCc3ccc[n+]([O-])c3)cc(N3CCCCC3CCO)nc12` (stereo not given), the ΔTm turned out to be 1.41 °C.
Same read-out and setting: for `Cn1cc(-n2cnc3c(NCc4nc5cc(Cl)c(Cl)cc5[nH]4)nc(N4CCOCC4)nc32)cn1` the value was -0.02 °C; for `O=C(NC1CCNCC1)c1n[nH]cc1NC(=O)c1c(Cl)cccc1Cl`, -0.04 °C.
With `COc1cc2ncnc(Nc3cccc(O)c3)c2cc1OC`, the ΔTm turned out to be 0.61 °C.
The same measure, in the same setting: for `CC(C)C(=O)N[C@@H]1CCN(C(=O)Nc2nc3c(s2)-c2nc(-c4ccccc4Cl)ncc2CC3)C1` the value was 0.99 °C.
Still for that read-out and setting: in the case of `O=S(=O)(Nc1ccc(C(O)(C(F)(F)F)C(F)(F)F)cc1)c1cccs1` it was 1.04 °C; in that of `CCN(C(=O)c1cc(F)ccc1Oc1cncnc1N1CC2(CCN(C[C@H]3CC[C@H](NS(=O)(=O)CC)CC3)CC2)C1)C(C)C`, 0.35 °C.
Still for that read-out and setting: for `Cc1cccc(-c2nn3c(c2-c2ccnc4ccc(C(N)=O)cc24)CCC3)n1` the value was 0.51 °C.
Take `C[C@H](CCC(=O)O)[C@H]1CC[C@H]2[C@@H]3CC[C@@H]4C[C@H](O)CC[C@]4(C)[C@H]3C[C@H](O)[C@]12C`: the ΔTm came to 0.2 °C.
On to `CC[C@@H]1C(=O)N(C)c2cnc(Nc3ccc(C(=O)NC4CCN(C)CC4)cc3OC)nc2N1C1CCCC1`, for which the ΔTm is 0.15 °C.

Another experiment addresses T1, Aurora kinase A (Homo sapiens) (UniProt O14965).
T1 sequence (whole entry): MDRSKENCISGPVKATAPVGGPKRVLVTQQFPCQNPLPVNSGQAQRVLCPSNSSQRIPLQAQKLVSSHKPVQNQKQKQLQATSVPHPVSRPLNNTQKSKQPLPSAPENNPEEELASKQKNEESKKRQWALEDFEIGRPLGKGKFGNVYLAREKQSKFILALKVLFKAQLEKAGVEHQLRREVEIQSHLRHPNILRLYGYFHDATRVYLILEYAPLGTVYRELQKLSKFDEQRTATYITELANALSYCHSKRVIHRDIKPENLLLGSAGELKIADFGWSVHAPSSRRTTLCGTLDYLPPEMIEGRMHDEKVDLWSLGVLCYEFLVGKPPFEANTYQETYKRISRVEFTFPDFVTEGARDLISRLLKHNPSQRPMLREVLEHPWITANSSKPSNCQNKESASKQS
To be noted: Compound concentration 20.0 uM, Protein concentration 2.0 uM, Result type QC Liability.
As for `COc1ccc(COc2ccc(Cc3cnc(N)nc3N)cc2OC)cc1`, the ΔTm was -0.26 °C.
Regarding `O=C1NC(=NCc2cccs2)SC1=Cc1ccc2ncccc2c1`, the ΔTm was -0.94 °C.
Consider `COc1ccc(F)c(F)c1C(=O)c1cnc(NC2CCN(S(C)(=O)=O)CC2)nc1N`, for which the ΔTm was determined as 0.02 °C.
Still for that read-out and setting: for `COc1cc2nc([C@@H]3CCCS(=O)(=O)C3)n(C)c2cc1NC(=O)c1cccc(C(C)(F)F)n1` the value was 1.82 °C; for `O=C(Nc1ccc(OC(F)(F)Cl)cc1)c1cnc(N2CC[C@@H](O)C2)c(-c2cc[nH]n2)c1`, 0.17 °C.
On the same count and under the same terms, for `CC1(C)C(=O)N([C@H]2CCc3c(O)cccc32)c2nc(Nc3cccc(CN4CCCC4)c3)ncc21` the value was 12.8 °C; for `CC(C)(C)c1cnc(CSc2cnc(NC(=O)C3CCN(CC(=O)NCCOCCOCCOCCNc4cccc5c4C(=O)N(C4CCC(=O)NC4=O)C5=O)CC3)s2)o1` (stereo not given), 7.5 °C; for `COc1cc(N(C)c2ccnc3ccc(C(F)(F)F)cc23)cc(OC)c1OC`, -0.2 °C.
Same read-out and setting: in the case of `Cn1cnc(Cn2ccc3ccc(CNCc4[nH]c5ccccc5c4[C@@H]4NC(=O)c5ccc(O)cc54)cc32)c1` it was 0.7 °C; in that of `CN(C)CC#Cc1ccc2[nH]c3c(c2c1)-c1nc(N)ncc1CCC3`, 1.23 °C.
Turning to `Cc1ccc(-n2nc(C(C)(C)C)cc2NC(=O)Nc2ccc(OCCN3CCOCC3)c3ccccc23)cc1`, the ΔTm was 0.18 °C and 0.11 °C.
For the molecule `NS(=O)(=O)c1ccc(Nc2nc(OCC3CCCCC3)c3nc[nH]c3n2)cc1`, the ΔTm came to 7.68 °C.
Still for that read-out and setting: in the case of `C[C@@H]1Cc2c([nH]c3ccccc23)[C@@H](c2c(F)cc(/C=C/C(=O)O)cc2F)N1CC(C)(C)F` it was -0.16 °C.
For `Cc1cccc(-c2[nH]c(CNc3ccccc3F)nc2-c2ccc3ncnn3c2)n1`, the ΔTm was 0.8 °C.
On the same count and under the same terms, in the case of `CCN1CCN(Cc2ccc(C(=O)Nc3ccc(C)c(Oc4ccc5c(c4)CC(=O)N5)c3)cc2C(F)(F)F)CC1` it was -1.25 °C.
As to `CC(=O)Nc1nc(CN2CCC[C@H](Cc3cc(C)nc(C)c3)C2)cs1`, the ΔTm was found to be 0.28 °C.
The same measure, in the same setting: for `Nc1ncnc2[nH]c(-c3ccccc3)nc12` the value was 0.6 °C; for `CNc1nc(Nc2ccc(C(=O)N3CCOCC3)cc2OC)ncc1Cl`, 3.14 °C.
Still for that read-out and setting: for `COCCNC1CCC(Nc2cc(-c3csc(NCC4(C#N)CCOCC4)n3)c(Cl)cn2)CC1` (stereo not given) the value was 1.44 °C; for `CNC(=O)c1c(F)cccc1Nc1nc(Nc2cc3c(cc2OC)CCN3C(=O)CN(C)C)nc2[nH]ccc12`, 0.07 °C; for `CCc1nc(-c2cccc(C)c2)c(-c2ccnc(NC(=O)c3ccccc3)c2)s1`, -1.25 °C.
Same read-out and setting: in the case of `c1ccc(C(OC2CCN(CCCc3nnn[nH]3)CC2)c2ccccc2)cc1` it was -0.34 °C; in that of `CC(C=CC1=C(C)CCCC1(C)C)=CC=CC(C)=CC(=O)O`, -3.01 °C.
With `COc1nc2ccc([C@@](O)(c3ccccc3)C3CCN(C(C)=O)CC3)cc2c(Cl)c1Cc1ccc(-n2cccn2)cc1`, the ΔTm was -0.6 °C.
Take `CC(=O)Oc1ccc2c(c1)[C@@]1(C)CCC[C@](C)(C(=O)OC(=O)[C@@]3(C)CCC[C@]4(C)c5cc(OC(C)=O)ccc5CC[C@@H]34)[C@@H]1CC2`: the ΔTm was -1.32 °C.
Still for that read-out and setting: for `COc1ccc(N(C(=O)Nc2c(C)cccc2C)c2cc(Nc3ccc(N4CCN(C)CC4)cc3)ncn2)c(OC)c1` the value was 10.1 °C.
Same read-out and setting: for `CCOC(=O)C1Cc2ccccc2CN1C(=O)c1ccc(SC)s1` (stereo not given) the value was -1.2 °C; for `CC(C)(C)c1cnc(CSc2cnc(NC(=O)C3CCNCC3)s2)o1`, 4.45 °C.
The same measure, in the same setting: for `COc1cc(-c2cn(C)c(=O)c3cnccc23)c(OC)cc1CN(C)C` the value was -0.18 °C.
Regarding `CCN1CCN(Cc2ccc(Nc3ncc(F)c(-c4cc(F)c5nc(C)n(C(C)C)c5c4)n3)nc2)CC1`, the ΔTm worked out at 3.81 °C.
On the same count and under the same terms, in the case of `CCc1cnn2c(NCc3ccc[n+]([O-])c3)cc(N3CCCCC3CCO)nc12` (stereo not given) it was -0.54 °C.
As to `Cn1cc(-n2cnc3c(NCc4nc5cc(Cl)c(Cl)cc5[nH]4)nc(N4CCOCC4)nc32)cn1`, the ΔTm was found to be 0.53 °C.
On the same count and under the same terms, in the case of `O=C(NC1CCNCC1)c1n[nH]cc1NC(=O)c1c(Cl)cccc1Cl` it was -1.05 °C; in that of `COc1cc2ncnc(Nc3cccc(O)c3)c2cc1OC`, 2.79 °C; in that of `CC(C)C(=O)N[C@@H]1CCN(C(=O)Nc2nc3c(s2)-c2nc(-c4ccccc4Cl)ncc2CC3)C1`, 2.98 °C.
Same read-out and setting: in the case of `O=S(=O)(Nc1ccc(C(O)(C(F)(F)F)C(F)(F)F)cc1)c1cccs1` it was 0.57 °C; in that of `CCN(C(=O)c1cc(F)ccc1Oc1cncnc1N1CC2(CCN(C[C@H]3CC[C@H](NS(=O)(=O)CC)CC3)CC2)C1)C(C)C`, -1.01 °C.
Still for that read-out and setting: in the case of `Cc1cccc(-c2nn3c(c2-c2ccnc4ccc(C(N)=O)cc24)CCC3)n1` it was -0.95 °C.
For the molecule `C[C@H](CCC(=O)O)[C@H]1CC[C@H]2[C@@H]3CC[C@@H]4C[C@H](O)CC[C@]4(C)[C@H]3C[C@H](O)[C@]12C`, the ΔTm is -0.62 °C.
Same read-out and setting: for `CC[C@@H]1C(=O)N(C)c2cnc(Nc3ccc(C(=O)NC4CCN(C)CC4)cc3OC)nc2N1C1CCCC1` the value was -0.18 °C.
